Results on 25 molecules are retold here after PubChem BioAssay (NCI).

Assay in all cases: NCI-60 one-dose screen, 48 h (100 = growth as untreated, 0 = no growth, -100 = all killed)
The subject of experiment [1] is BT-549 breast. The settings on record: 10 µM unless noted.
Experiment [2] deals with MDA-MB-435 melanoma. The conditions noted are these: 10 µM unless noted.
The subject of experiment [3] is SW-620 colon. The settings on record: 10 µM unless noted.
Experiment [4] concerns MCF7 breast. The settings on record: 10 µM.
In experiment [5] the test system is HCT-116 colon. The settings on record: 10 µM unless noted.
Experiment [6] deals with HCC-2998 colon. The conditions noted are these: 10 µM unless noted.
Experiment [7] deals with KM12 colon. The settings on record: 10 µM unless noted.

This is part of a sample that, as a whole, favours compounds with a hit. Of some 83,000 tested, about 20% had one in any assay.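 A percent growth of 40 corresponds to 60% growth inhibition; 0 means no net growth; -100 means all cells died. Active threshold: below 10.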 Unmarked numbers belong to inactive results. The source made the active and inactive calls.

With `O=C(Nc1ccc(N2CCNCC2)cc1)c1[nH]ncc1Nc1ncnc2sc3c(c12)CCC3`, the growth in experiment [1] is 0.151% (active); in experiment [2], -94.4% (active); in experiment [3] it was -83.1% (active); in experiment [4], -59% (active); in experiment [5] it was -85.4% (active); in experiment [6], -91.4% (active). In addition, in experiment [7], the growth is -82.4% (active).

Take `Cc1cc(Br)c(N)c(Br)c1`: the growth was 94.9% in experiment [1]; 97.4% in experiment [2]; 101% in experiment [3]; 92.3% in experiment [4]; 82.8% in experiment [5]; 90.6% in experiment [6]. The growth in experiment [7] is 104%.

For `O=c1c2cc(F)ccc2sc2c(Nc3ccncc3)nc3ccccc3c12`, the growth in experiment [1] is 81.5%; in experiment [2], -62.1% (active); in experiment [3] it was -74.6% (active); in experiment [4], -77.9% (active); in experiment [5], -48.9% (active); in experiment [6] it was 75.9%. Moreover, the growth in experiment [7] was 1.24% (active).

As for `COc1ccc(-c2cn[nH]c2-c2cc(OC)c(OC)c(OC)c2)cc1OCc1ccccc1`, the growth in experiment [1] was 60%; in experiment [2], -61.8% (active); in experiment [3], 26.6%; in experiment [4], 17.2%; in experiment [5] it was 17.6%; in experiment [6] it was 34.8%. Further, in experiment [7], the growth is 14.7%.

On to `COc1ccc(-c2nsc3c2NC(=O)CC3c2cccc(OC)c2)cc1` (stereo not given), for which the growth in experiment [1] is 39.6%; in experiment [2], -30.6% (active); in experiment [3], 27.2%; in experiment [4], 18.3%; in experiment [5] it was 29%; in experiment [6], 57.4%. In addition, in experiment [7], the growth was 36.2%.

With `CCCN1C(=O)N(CCC)C2C1NN=c1s/c(=C3\C(=O)N(C(C)C)c4ccccc43)c(=O)n12` (stereo not given), the growth in experiment [1] is 47.7%; in experiment [2], -7.13% (active); in experiment [3], 35.9%; in experiment [4] it was 15.4%; in experiment [5] it was 20%; in experiment [6], 65.3%. In addition, the growth in experiment [7] is 26.9%.

On to `CCOc1ccc2c(c1)CN(Cc1ccc(Cl)cc1)CO2`, for which the growth in experiment [1] is 112%; in experiment [2], 64.7%; in experiment [3] it was 69.6%; in experiment [4], 59.4%; in experiment [5] it was 38.7%; in experiment [6] it was 86.4%. Moreover, the growth in experiment [7] was 57.7%.

Take `CCCC(=O)CC(C)=O.CCCC(=O)CC(C)=O.[Cu]`: the growth was 111% in experiment [1]; 109% in experiment [2]; 106% in experiment [3]; 92.4% in experiment [4]; 95.9% in experiment [5]; 102% in experiment [6]. In experiment [7], the growth is 102%.

For the molecule `COC(=O)[C@H]1CCCN1C(=O)[C@H]1CCCN1C(=O)[C@H](Cc1c[nH]c2ccccc12)NC(=S)Nc1cc(C(F)(F)F)cc(C(F)(F)F)c1`, the growth in experiment [1] was 97.4%; in experiment [2], 45.4%; in experiment [3] it was 70.4%; in experiment [4], 32.5%; in experiment [5], 41%; in experiment [6], 16.1%. The growth in experiment [7] is 36.4%.

With `CC(=O)c1ccc(Cc2ccc(C(C)=O)s2)s1`, the growth in experiment [1] was 110%; in experiment [2], 107%; in experiment [3] it was 103%; in experiment [4], 85.1%; in experiment [5], 103%; in experiment [6], 104%. Further, the growth in experiment [7] was 95.2%.

As for `CCOc1ccc(-c2nonc2NC(=O)c2cccc(C)c2)cc1OCC`, the growth is 66.8% in experiment [1]; 51.7% in experiment [2]; 61.8% in experiment [3]; 60.3% in experiment [4]; 47.2% in experiment [5]; 81.8% in experiment [6]. Further, in experiment [7], the growth was 62.6%.

With `CCC1=C[C@]2(C3CC(=O)N(c4ccccc4)C3=O)CC(C(C)(C)C)C[C@@H]2[C@@H]2C(=O)N(c3ccccc3)C(=O)[C@H]12` (stereo not given in full), the growth in experiment [1] is 86.5%; in experiment [2], 85.9%; in experiment [3] it was 88.4%; in experiment [4], 80.7%; in experiment [5], 68.1%; in experiment [6], 103%. The growth in experiment [7] was 85.9%.

Turning to `O=S1(=O)CCN(Cc2ccccc2)CC1`, the growth in experiment [1] was 95.7%; in experiment [2] it was 97.6%; in experiment [3] it was 103%; in experiment [4], 104%; in experiment [5], 88.4%; in experiment [6] it was 101%. For the same molecule, the growth in experiment [7] was 93.9%.

Turning to `O=C(CN1C=NC2C(N3CCOCC3)=NC=NC21)c1ccc(Br)cc1` (stereo not given), the growth in experiment [1] is 103%; in experiment [2], 101%; in experiment [3], 100%; in experiment [4] it was 99.1%; in experiment [5], 103%; in experiment [6], 111%. The growth in experiment [7] was 107%.

On to `COc1ccc(N)c(-c2cc3c(c4c2[nH]c2ccc(OC)cc24)CCCC3)c1`, for which the growth in experiment [1] was 74.6%; in experiment [2], 93.6%; in experiment [3], 83.3%; in experiment [4], 69.1%; in experiment [5], 58.4%; in experiment [6], 104%. Besides, the growth in experiment [7] was 80.2%.

On to `Nc1nc(N)c2c(n1)NC1(C=C(O)c3ccccc31)C1=C(N2)c2ccccc2C1=O` (stereo not given), for which the growth is 112% in experiment [1]; 125% in experiment [2]; 99.4% in experiment [3]; 97.1% in experiment [4]; 101% in experiment [5]; 109% in experiment [6]. Further, the growth in experiment [7] was 109%.

With `O=C(CN1C=NC2C(N3CCOCC3)=NC=NC21)c1cccc2ccccc12` (stereo not given), the growth is 109% in experiment [1]; 99.3% in experiment [2]; 96% in experiment [3]; 89.3% in experiment [4]; 102% in experiment [5]; 120% in experiment [6]. Besides, the growth in experiment [7] was 102%.

Take `O=C(CN1C(=O)/C(=C\c2ccc(Cl)cc2)SC1=S)Nc1ncc(Cc2ccc(Cl)cc2)s1`: the growth in experiment [1] is 113%; in experiment [2], 110%; in experiment [3], 105%; in experiment [4], 94.8%; in experiment [5], 107%; in experiment [6] it was 106%. The growth in experiment [7] was 101%.

With `COc1cc(-c2c3c(cn2S(=O)(=O)c2ccccc2)-c2nc(N)sc2CC3)cc(OC)c1OC`, the growth was 48.5% in experiment [1]; -32.1% (active) in experiment [2]; 25.6% in experiment [3]; 18.5% in experiment [4]; 24% in experiment [5]; 45.5% in experiment [6]. Also, the growth in experiment [7] was 28.5%.

On to `COC(=O)/C(CCC=C(C)C)=C1\[C@@H](OC(C)=O)C[C@@]2(C)[C@H]1CC(=O)N[C@H]1[C@@]3(C)CCNC(=O)[C@@H](C)[C@@H]3CC[C@@]12C`, for which the growth in experiment [1] was 107%; in experiment [2] it was 105%; in experiment [3], 103%; in experiment [4], 93%; in experiment [5], 101%; in experiment [6], 103%. In experiment [7], the growth was 102%.

For `COc1ccc(/C(C#N)=C/c2nc3c(N4CCOCC4)nc(Cl)nc3n2C)cc1OC`, the growth in experiment [1] is -15.7% (active); in experiment [2], -64.5% (active); in experiment [3], -53.7% (active); in experiment [4] it was 6.49% (active); in experiment [5] it was -73.2% (active); in experiment [6] it was 2.12% (active). Further, the growth in experiment [7] is -0.417% (active).

Regarding `O=Cc1c(OCc2cnnn2CC(=O)Nc2ccc(Br)cc2)ccc2ccccc12`, the growth was 80.8% in experiment [1]; 102% in experiment [2]; 91.3% in experiment [3]; 84.1% in experiment [4]; 101% in experiment [5]; 94.3% in experiment [6]. For the same molecule, in experiment [7], the growth is 88.7%.

As for `CSc1nc2c(c(=O)n1C)N=C1c3ccccc3C(=O)C1C(c1ccccc1)N2` (stereo not given), the growth in experiment [1] was 82.3%; in experiment [2], 7.03% (active); in experiment [3] it was 70.7%; in experiment [4] it was 58.7%; in experiment [5], 71.3%; in experiment [6], 64.8%. Besides, the growth in experiment [7] was 63.5%.

Take `CN1CCN(Cc2ccc(NC(=O)c3cncc(C#Cc4nc(N)nc5[nH]ncc45)c3)cc2C(F)(F)F)CC1`: the growth is 82.9% in experiment [1]; 81.5% in experiment [2]; 28% in experiment [3]; 69.1% in experiment [4]; 49.1% in experiment [5]; 133% in experiment [6]. Besides, the growth in experiment [7] is 81.9%.

As for `O=C1/C(=C/c2ccc(O)cc2)COc2ccc(O)cc21`, the growth in experiment [1] is 106%; in experiment [2], 94.8%; in experiment [3], 87.2%; in experiment [4] it was 51.6%; in experiment [5] it was 86.1%; in experiment [6] it was 108%. Also, in experiment [7], the growth was 64.7%.
